Screening data as filed in PubChem BioAssay.
Sampled rows, rich in hits. Any-hit rate of the full collection: about 3.9%.
HepG2 tox – qHTS for Inhibitors of TGF-b: Cytotox Counterscreen. 410,000 compounds, 0.76% hits. HepG2 CAGA-GFP viability, ATP luminescence, 18 h. Potency, µM (top dose mostly 46.1 µM), without a hit: at the top dose activity change, negative = cytotoxicity, usual class: cytotoxic
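CellTiter-Glo luminescence gave cytotoxicity after 18 hours at 37 degrees C. The cells were HepG2 CAGA-GFP in 1% FBS DMEM, stimulated with 500 pg/mL TGF-beta after compound addition. %Activity was normalised to no-cell wells (complete cell-killing) and DMSO (no toxicity), and curves were fitted and classified.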
ATXN2 expr inh – Primary qHTS for Inhibitors of ATXN expression; HEK-293 ATXN2-luciferase reporter, luminescence, 24 h; Potency, µM (top dose mostly 57 µM), for inactives: at the highest dose activity change, negative = inhibition, actives largely listed as inhibitors; 360,000 compounds, 0.72% hits; AID 1745845, 2022; also: % is scaled to controls: 0 for no effect and ±100 for the full control effect; nearly all actives have a fitted effect of over 55% in size
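qHTS (up to 57 uM final) was run with 24 h compound exposure of reporter cells at 37 °C. Each well was multiplexed: SteadyGlo luminescence measured ATXN2-luciferase expression after a fluorogenic Gly-Phe-AFC viability readout (25 uM final).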
HT1080-NT tox – qHTS for induction of synthetic lethality in tumor cells producing 2HG: qHTS for the HT-1080-NT fibrosarcoma cell line. HT-1080-NT fibrosarcoma viability, CellTiter-Glo ATP luminescence, 48 h. Potency, µM (top dose mostly 46.1 µM), without a hit: top-dose activity, negative = less viability, hits mostly cytotoxic. AID 686970, 2013. 360,000 compounds, 1.6% hits;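 also: NT is the 2HG producing partner of a matched IDH1 knockdown line; 0% = DMSO-treated cells and -100% = media-only wells without cells; nearly all actives have a fitted effect of over 55% in size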
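Viability by CellTiter-Glo luminescence after 48 h compound exposure at 37C of HT-1080-NT cells (750/well, RPMI, 5% FBS). % activity scaled between DMSO wells and medium-only wells, then curve-fitted and categorized by curve class.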
ATXN viability – Viability Counterscreen for Primary qHTS for Inhibitors of ATXN expression; S2 cells (HEK-293 line with an ATXN2-luciferase reporter) viability, CellTiter-Fluor protease fluorescence, 24 h; Potency, µM (doses to about 56.7 µM), hits mostly cytotoxic; 400,000 compounds, 0.49% hits; AID 651635, 2014; also: nearly all actives have a fitted effect of over 40% in size
TGFb SMAD3 inh – qHTS for Inhibitors of TGF-b; HepG2 CAGA-GFP TGF-b/SMAD3 reporter, GFP fluorescence, 18 h; TGF-beta stimulated, 500 pg/mL final; 410,000 compounds, 1.2% hits; Potency, µM (titrated, usually from 46.1 µM), inactives show top-dose activity, negative = inhibition, hits mostly inhibitors; also: % is scaled to controls: 0 for no effect and ±100 for the full control effect; nearly all actives have a fitted effect of over 65% in size
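HEPG2 CAGA-GFP, 1000 cells/well; 2 h settle, 37 C; cpd via pin tool; TGF-b 500 pg/mL final; 18 h, 37 C; GFP imaging ex488/em500-530; %Activity normalised to -TGF-b and +DMSO controls; CRC fit, curve class.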
HT1080 IDH1KD tx – qHTS for induction of synthetic lethality in tumor cells producing 2HG: qHTS for the HT-1080-IDH1KD cell line | HT-1080 IDH1 knockdown viability, ATP luminescence, 48 h | Potency, µM (series often up to 46.1 µM), without a hit: at the top dose activity, negative = toxicity, usual class: cytotoxic | 360,000 compounds, 2% hits | AID 686971, 2013;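 also: 0% = DMSO wells and -100% = cell-free medium wells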
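CellTiter-Glo luminescence after 48 h compound exposure at 37 degrees C of IDH1-knockdown HT-1080 cells in 5% FBS RPMI. %Activity scaled between DMSO wells and cell-free media wells, with curves fitted and assigned curve classes.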
* marks the source's active call; other numbers are inactive results. Calls follow the shape of the dose curve; as a rule, active = well fitted curve in the direction sought with a large enough effect; inconclusive = small, poorly fitted or top-dose-only effect, or another doubt; inactive = no such curve, though single readings can be large; an effect the other way counts as inactive or inconclusive. Potency is read from the fitted curve at half-maximal effect.

Results for CC(C)(CO)NC(=O)c1cnn(-c2ncc3c(n2)-c2ccccc2CC3)c1C1CC1 ?
ATXN viability: inactive

What do the screens show for `Cc1ccc2[nH]c3c(c2c1)CCCC3=O`?
HepG2 tox: -17%; ATXN2 expr inh: 63%; HT1080-NT tox: -7%; ATXN viability: inconclusive; TGFb SMAD3 inh: -1%; HT1080 IDH1KD tx: -6%

How did CC1(C)S[C@@H]2[C@H](NC(=O)[C@H](N)c3ccccc3)C(=O)N2[C@H]1C(=O)OCOC(=O)[C@@H]1N2C(=O)C[C@H]2S(=O)(=O)C1(C)C do in these assays?
ATXN viability: inactive

How did NC(N)=Nc1nc(-c2ccccc2)c2ccccc2n1 do in these assays?
HepG2 tox: -40%; ATXN2 expr inh: inconclusive; HT1080-NT tox: -29%; TGFb SMAD3 inh: inconclusive; HT1080 IDH1KD tx: 18µM*

Results for Cc1ccsc1/C=N/N=C/c1sccc1C ?
HepG2 tox: -43%; HT1080-NT tox: 0%; TGFb SMAD3 inh: -3%; HT1080 IDH1KD tx: 1%

How did CCCN1C(C(=O)c2ccccc2)=C(OC(=O)c2ccc(C)cc2)c2ccccc2S1(=O)=O do in these assays?
HepG2 tox: -26%; TGFb SMAD3 inh: -75%

Results for CSc1ccccc1NC(=O)CN(C)C(=O)COc1cccc2cccnc12 ?
HepG2 tox: 11µM*; ATXN2 expr inh: -17%; HT1080-NT tox: 2%; ATXN viability: inactive; TGFb SMAD3 inh: inconclusive; HT1080 IDH1KD tx: -2%

Results for CCOCCCNC(=O)Nc1cc(C(=O)NCc2ccc(C(C)C)cc2)ccc1N1CCCC1 ?
HepG2 tox: -12%; ATXN2 expr inh: -21%; ATXN viability: inconclusive; TGFb SMAD3 inh: inconclusive

What do the screens show for `O=C(CC(Nc1ccccc1)C(=O)O)c1ccccc1` (stereo unspecified)?
HepG2 tox: -3%; ATXN2 expr inh: 124%; HT1080-NT tox: 13%; ATXN viability: inactive; TGFb SMAD3 inh: -5%; HT1080 IDH1KD tx: 3%

How did C=C(C)COc1ccc(-c2ncncc2-c2ccc(Br)cc2)c(O)c1 do in these assays?
HepG2 tox: -22%; ATXN2 expr inh: -13%; HT1080-NT tox: inconclusive; TGFb SMAD3 inh: inconclusive; HT1080 IDH1KD tx: -28%

What do the screens show for `CC(C)(C)c1ccc(C(=O)NCCCN2CCN(CCCNC(=O)c3ccc(C(C)(C)C)cc3)CC2)cc1`?
HepG2 tox: -105%; ATXN2 expr inh: inconclusive; HT1080-NT tox: 18µM*; ATXN viability: 28µM*; TGFb SMAD3 inh: inconclusive; HT1080 IDH1KD tx: inconclusive

Results for Cc1ccc(O)c(-c2cc(-c3cccc(F)c3)n[nH]2)c1 ?
HepG2 tox: -84%; ATXN2 expr inh: 29%; HT1080-NT tox: 1%; ATXN viability: inactive; TGFb SMAD3 inh: 22µM*; HT1080 IDH1KD tx: -1%

Results for Oc1ccc(Br)cc1-c1cc(-c2ccccc2)n[nH]1 ?
HepG2 tox: -41%; ATXN2 expr inh: 5%; HT1080-NT tox: 29µM*; ATXN viability: inactive; TGFb SMAD3 inh: 0%; HT1080 IDH1KD tx: 21µM*

Results for O=[N+]([O-])c1cccc(C2NCC(c3ccccc3Cl)c3c2[nH]c2ccccc32)c1 (stereo unspecified) ?
HepG2 tox: 34%; ATXN2 expr inh: -15%; HT1080-NT tox: inconclusive; ATXN viability: inconclusive; TGFb SMAD3 inh: inconclusive; HT1080 IDH1KD tx: 26µM*

What do the screens show for `COc1cccc(-c2csc(-c3c(N)c(C(=O)c4ccccc4)n4ccccc34)n2)c1`?
HepG2 tox: 1%; ATXN2 expr inh: 7%; ATXN viability: inactive; TGFb SMAD3 inh: 0%

How did O=C(C1=C(c2ccccc2)C(=O)c2ccccc2C1=O)c1ccccc1 do in these assays?
HepG2 tox: 10µM*; ATXN2 expr inh: inconclusive; HT1080-NT tox: inconclusive; TGFb SMAD3 inh: 5.6µM*; HT1080 IDH1KD tx: 15µM*

How did CCCCCCC(=O)Nc1nc(C)c(-c2csc(Nc3ccc(Cl)cc3)n2)s1 do in these assays?
HepG2 tox: -18%; ATXN2 expr inh: inconclusive; HT1080-NT tox: 21µM*; ATXN viability: inconclusive; TGFb SMAD3 inh: inconclusive; HT1080 IDH1KD tx: inconclusive

What do the screens show for `NC(=O)CCCn1c(C(=O)c2ccc(Cl)cc2)c2ccc([N+](=O)[O-])cc2[n+]1[O-]`?
HepG2 tox: -33%; ATXN2 expr inh: inconclusive; HT1080-NT tox: -25%; ATXN viability: 18µM*; TGFb SMAD3 inh: inconclusive; HT1080 IDH1KD tx: -12%

Results for CCOc1cc(/C=C/C(=O)c2ccc(OC)c(CN3CCOCC3)c2)cc(Br)c1O ?
HepG2 tox: 2%; ATXN2 expr inh: inconclusive; HT1080-NT tox: inconclusive; ATXN viability: inactive; TGFb SMAD3 inh: 20%; HT1080 IDH1KD tx: 23µM*

Results for CC(=NNC(=O)c1ccncc1)c1ccc(O)cc1O ?
HepG2 tox: 10%; ATXN2 expr inh: 14µM*; HT1080-NT tox: -18%; ATXN viability: inactive; TGFb SMAD3 inh: -1%; HT1080 IDH1KD tx: inconclusive

What do the screens show for `Nc1nc(N)c(N=O)c(OCC2CCCCC2)n1`?
HepG2 tox: -43%; ATXN2 expr inh: 7%; HT1080-NT tox: inconclusive; ATXN viability: inconclusive; TGFb SMAD3 inh: -27%; HT1080 IDH1KD tx: 18µM*

How did CCc1nnc(NS(=O)(=O)c2ccc(N=Cc3c(C)[nH]n(-c4ccc(C)c(C)c4)c3=O)cc2)s1 do in these assays?
HepG2 tox: 7.1µM*; ATXN2 expr inh: 12%; HT1080-NT tox: inconclusive; ATXN viability: inactive; TGFb SMAD3 inh: 8%; HT1080 IDH1KD tx: 21µM*

How did CCCCn1cnc2cc(NCc3ccccc3Cl)ccc21 do in these assays?
HepG2 tox: -35%; ATXN2 expr inh: -7%; ATXN viability: inactive; TGFb SMAD3 inh: inconclusive

How did COc1ccc(Cn2ccnc2SCC(=O)Nc2ccc(C)cc2C)cc1 do in these assays?
HepG2 tox: -6%; TGFb SMAD3 inh: inconclusive

Results for Cc1oc2ccc(O)c(CN(C)Cc3ccccc3)c2c1C(=O)Nc1cccc(C(F)(F)F)c1 ?
HepG2 tox: 10µM*; TGFb SMAD3 inh: inconclusive

Results for Cc1ccc(C2=NC(c3ccccc3)=Nc3ccc(Cl)cc3N2)cc1 ?
HepG2 tox: -2%; ATXN2 expr inh: 20%; ATXN viability: inactive; TGFb SMAD3 inh: 11%

How did COC(=O)C1CCN(Cc2ccc3c(c2)CN(C(=O)c2sc(C)nc2C)CCO3)CC1 do in these assays?
ATXN viability: inactive
